ChEMBL document CHEMBL3433997, “St. Jude Leishmania screening dataset” (2016)

Target: Solute carrier family 2, facilitated glucose transporter member 1 (Homo sapiens) (UniProt P11166)
Assay: ST_JUDE_LEISH: Cytotoxicity at 2uM final concentration against transgenic Leishmania Mexicana promastigotes LmGLUT1 that are glucose transport deficient and complemented with the human glucose transporter GLUT1. Activity is measured by DNA content using SYBR green in vitro
Type: functional

Solute carrier family 2, facilitated glucose transporter member 1 (Homo sapiens), sequence (P11166 whole entry): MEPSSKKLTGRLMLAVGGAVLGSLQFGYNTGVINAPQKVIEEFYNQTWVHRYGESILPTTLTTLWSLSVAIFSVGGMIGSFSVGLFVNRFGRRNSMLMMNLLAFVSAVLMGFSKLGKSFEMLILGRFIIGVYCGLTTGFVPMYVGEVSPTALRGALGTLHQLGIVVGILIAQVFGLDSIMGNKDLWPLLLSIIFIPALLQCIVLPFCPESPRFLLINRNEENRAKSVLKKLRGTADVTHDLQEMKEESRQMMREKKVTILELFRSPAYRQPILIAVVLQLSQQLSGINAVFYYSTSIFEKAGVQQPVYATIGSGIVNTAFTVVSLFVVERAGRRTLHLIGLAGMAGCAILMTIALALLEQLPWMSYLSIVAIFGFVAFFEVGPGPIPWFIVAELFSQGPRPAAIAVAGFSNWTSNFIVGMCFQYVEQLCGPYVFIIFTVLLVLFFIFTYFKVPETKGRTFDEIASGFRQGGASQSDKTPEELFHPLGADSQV

Question: `Clc1ccc2c(Cl)c(CNCCCNc3nc4ccccc4[nH]3)[nH]c2c1` was tested. Which inhibition did it give?
Answer: 0.17%

Question: For `CCN(CC)CCOc1ccc(N(Cc2ccc(C(C)(C)C)cc2)C(=O)c2ccc(Cc3ccccc3)cc2)cc1OC`, which inhibition is on record?
Answer: 17.8%

Question: With `O=S(=O)(Nc1cccc(CCN2CCC(N3CCCCC3)CC2)c1)c1ccc2c(c1)OCCO2` as the compound, how does the inhibition read?
Answer: 1.3%

Question: How did the inhibition turn out when `N#Cc1ccc2c(c1)CCN(CCC1CCC(NC(=O)Nc3ccnc4ccccc34)CC1)C2` (stereo not given) was run?
Answer: 4.82%

Question: For `COc1ccc(N2CCN(CCc3ccc(NC(=O)c4ccc([N+](=O)[O-])cc4)cc3)CC2)c(OC)c1`, which inhibition is on record?
Answer: 9.1%

Question: How did the inhibition turn out when `CC(=O)Nc1ncc(C(=O)Nc2cccc(-c3ccc(-c4nc5cccc(C)c5[nH]4)cc3)c2)s1` was run?
Answer: 0.14%

Question: For `O=C(Cc1ccccc1)NC(CCN1CCC(O)(c2cccc(C(F)(F)F)c2)CC1)c1ccc(Cl)c(Cl)c1` (stereo not given), which inhibition is on record?
Answer: 4.97%

Question: How did the inhibition turn out when `c1ccc(COc2ccccc2COc2ccccc2-c2ccc3cccnc3n2)cc1` was run?
Answer: 0.28%

Question: How did the inhibition turn out when `CN(C)CCCOc1ccc(CN2CC[C@H](NC(=O)c3ccc(Cl)c(Cl)c3)C2)cc1Br` was run?
Answer: 3.8%

Question: For `Cc1cccc2c1NC(=O)/C2=N/NC(=S)N(C)C`, which inhibition is on record?
Answer: 1.53%

Question: `C[C@H](NC(=O)c1c(CN2CCC(N3CCCCC3)CC2)c(-c2ccccc2)nc2cc(O)ccc12)C1CCCCC1` was tested. Which inhibition did it give?
Answer: 4.25%

Question: How did the inhibition turn out when `Cc1cc(NCCC(=O)NCc2cccc(F)c2)nc(NCCc2ccc(F)cc2)n1` was run?
Answer: 5.01%

Question: `Cc1cccc2nc(-c3ccc(-c4ccc(CN5CCOCC5)cc4)cc3)[nH]c12` was tested. Which inhibition did it give?
Answer: 4.34%

Question: How did the inhibition turn out when `Cc1[nH]c(C)c(-c2ccc(OCCCCSc3ccncc3)cc2)c(=O)c1Br` was run?
Answer: 8.71%

Question: `CC(=O)N/N=C/[C@H](CCc1ccccc1)NC(=O)[C@H](CC(C)C)NC(=O)c1ccc(OCCN2CCOCC2)cc1` was tested. Which inhibition did it give?
Answer: 2.92%
